Screen size: about 5,500 compounds; about 2,000 (36%) were called active. Roughly 18% stayed inconclusive and do not appear here. No stated cut-off is given here; in the data, active means normalized growth mostly below about 0.91 (no sharp cut-off); inconclusive means no clear call, values can overlap the other calls; inactive means mostly above about 0.92. Some of the results follow.
Test: chemical genetic growth profiling, strain panel (AID 1159580);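 further: tested at 20 µM; growth read once vehicle control cultures reached saturation at 30 °C; 1 = growth at the plate median or of vehicle wells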
Details: S. cerevisiae deletion strains, growth OD
[1] = locus YDL101C, strain DUN1, stronger effect = lower value
[2] = locus YHR030C, strain SLT2, stronger effect = lower value
[3] = locus YAR019C, strain CDC15, stronger effect = lower value
[4] = locus YBL105C, strain PKC1, stronger effect = lower value
[5] = locus YBR135W, strain CKS1, stronger effect = lower value
[6] = locus YBR136W, strain MEC1, stronger effect = lower value
[7] = locus YBR160W, strain CDC28, stronger effect = lower value
[8] = locus YDL017W, strain CDC7, stronger effect = lower value
[9] = locus YDL028C, strain MPS1, stronger effect = lower value
[10] = locus YDL108W, strain KIN28, stronger effect = lower value
[11] = locus YDL132W, strain cdc53, stronger effect = lower value
[12] = locus YDL214C, strain PRR2, stronger effect = lower value
[13] = locus YDR052C, strain DBF4, stronger effect = lower value
[14] = locus YDR054C, strain cdc34, stronger effect = lower value
[15] = locus YDR226W, strain ADK1, stronger effect = lower value
[16] = locus YDR477W, strain SNF1, stronger effect = lower value
[17] = locus YER123W, strain YCK3, stronger effect = lower value
[18] = locus YER133W, strain GLC7, stronger effect = lower value
[19] = locus YFL009W, strain cdc4, stronger effect = lower value
[20] = locus YFL029C, strain CAK1, stronger effect = lower value
[21] = locus YFR003C, strain YPI1, stronger effect = lower value
[22] = locus YFR019W, strain FAB1, stronger effect = lower value
[23] = locus YFR028C, strain CDC14, stronger effect = lower value
[24] = locus YGR040W, strain KSS1, stronger effect = lower value
[25] = locus YGR052W, strain FMP48, stronger effect = lower value
[26] = locus YGR092W, strain DBF2, stronger effect = lower value
[27] = locus YHR079C, strain IRE1, stronger effect = lower value
[28] = locus YHR082C, strain KSP1, stronger effect = lower value
[29] = locus YHR205W, strain SCH9, stronger effect = lower value
[30] = locus YIL147C, strain SLN1, stronger effect = lower value
[31] = locus YJL095W, strain BCK1, stronger effect = lower value
[32] = locus YJL157C, strain FAR1, stronger effect = lower value
[33] = locus YJR016C, strain ILV3, stronger effect = lower value
[34] = locus YJR066W, strain TOR1 (second series), stronger effect = lower value
[35] = locus YJR066W, strain TOR1, stronger effect = lower value
[36] = locus YKL048C, strain ELM1, stronger effect = lower value
[37] = locus YKL067W, strain YNK1, stronger effect = lower value
[38] = locus YKL101W, strain HSL1, stronger effect = lower value
[39] = locus YKL193C, strain SDS22, stronger effect = lower value
[40] = locus YKL203C, strain TOR2, stronger effect = lower value
[41] = locus YLR113W, strain HOG1, stronger effect = lower value
[42] = locus YLR133W, strain CKI1, stronger effect = lower value
[43] = locus YLR403W, strain SFP1, stronger effect = lower value
[44] = locus YML070W, strain DAK1, stronger effect = lower value
[45] = locus YMR001C, strain CDC5, stronger effect = lower value
[46] = locus YMR205C, strain PFK2 (second series), stronger effect = lower value
[47] = locus YMR277W, strain FCP1, stronger effect = lower value
[48] = locus YNL006W, strain LST8, stronger effect = lower value
[49] = locus YNL020C, strain ARK1, stronger effect = lower value
[50] = locus YNL161W, strain CBK1, stronger effect = lower value
[51] = locus YNL183C, strain NPR1, stronger effect = lower value
[52] = locus YNL207W, strain RIO2, stronger effect = lower value
[53] = locus YNL222W, strain SSU72, stronger effect = lower value
[54] = locus YNL307C, strain MCK1 (second series), stronger effect = lower value
[55] = locus YOL078W, strain AVO1, stronger effect = lower value
[56] = locus YOL136C, strain PFK27, stronger effect = lower value
[57] = locus YOR061W, strain CKA2, stronger effect = lower value
[58] = locus YOR119C, strain RIO1, stronger effect = lower value
[59] = locus YOR231W, strain MKK1, stronger effect = lower value
[60] = locus YOR329C, strain SCD5, stronger effect = lower value
[61] = locus YPL031C, strain PHO85, stronger effect = lower value
[62] = locus YPL153C, strain RAD53, stronger effect = lower value
[63] = locus YPL204W, strain HRR25, stronger effect = lower value
[64] = locus YPL209C, strain IPL1, stronger effect = lower value
[65] = locus YPL256C, strain CLN2, stronger effect = lower value
[66] = locus YPR025C, strain CCL1, stronger effect = lower value
[67] = locus YPR106W, strain ISR1, stronger effect = lower value
[68] = locus YPR111W, strain DBF20, stronger effect = lower value
[69] = strain NNK1, stronger effect = lower value
[70] = strain TSCII, stronger effect = lower value

Measured: normalized growth

Cc1ccc(NC(=O)c2c(F)cccc2Cl)c(C(=O)Nc2ccc(F)cc2)c1
inactive: locus YAL013W, strain DEP1, stronger effect = lower value 0.993 | locus YBR229C, strain ROT2, stronger effect = lower value 0.998 | [1] 1.02 | locus YDR150W, strain NUM1, stronger effect = lower value 1.02 | locus YEL061C, strain CIN8, stronger effect = lower value 0.987 | locus YGR078C, strain PAC10, stronger effect = lower value 1.02 | locus YGR229C, strain SMI1, stronger effect = lower value 1.01 | [2] 1.06 | locus YHR087W, strain rtc3, stronger effect = lower value 0.976 | locus YJR043C, strain POL32, stronger effect = lower value 1.02 | locus YJR075W, strain HOC1, stronger effect = lower value 1.01 | locus YLR039C, strain RIC1, stronger effect = lower value 0.868 | locus YLR058C, strain SHM2 (second series), stronger effect = lower value 0.995 | locus YLR085C, strain ARP6, stronger effect = lower value 1.03 | locus YLR262C, strain YPT6, stronger effect = lower value 0.933 | locus YML094W, strain GIM5, stronger effect = lower value 1.01 | locus YMR219W, strain ESC1, stronger effect = lower value 1 | locus YMR263W, strain SAP30, stronger effect = lower value 1 | locus YMR307W, strain GAS1, stronger effect = lower value 1.1 | locus YNL153C, strain GIM3, stronger effect = lower value 1.03 | locus YNL298W, strain CLA4 (second series), stronger effect = lower value 1.02 | locus YNL322C, strain KRE1, stronger effect = lower value 0.997 | locus YNR030W, strain Alg12, stronger effect = lower value 1 | locus YOL006C, strain TOP1, stronger effect = lower value 1.02 | locus YPL055C, strain LGE1, stronger effect = lower value 0.952 | locus YPL241C, strain CIN2, stronger effect = lower value 1.03 | locus YPR135W, strain CTF4, stronger effect = lower value 1.05

Cc1ccc(NS(=O)(=O)c2ccc(Cl)cc2)c(N=Cc2cc(Cl)cc(Cl)c2O)c1
inactive: [3] 0.952 | [4] 0.965 | [5] 0.955 | [6] 0.961 | [7] 0.961 | [8] 0.958 | [9] 0.96 | [1] 0.968 | [10] 0.954 | [11] 0.962 | [13] 0.961 | [14] 0.929 | [15] 0.958 | [19] 0.945 | [20] 0.95 | [21] 0.948 | [23] 0.965 | [30] 0.949 | [33] 0.967 | [39] 0.968 | [45] 0.971 | [47] 0.936 | [48] 0.946 | [50] 0.951 | [52] 0.949 | [53] 0.963 | [55] 0.962 | [60] 0.96 | [64] 0.958 | [66] 0.959 | [67] 0.959 | [68] 0.943 | [70] 0.959
active: [12] 0.277 | [16] 0.252 | [17] 0.169 | [18] 0.269 | [22] 0.342 | [24] 0.323 | [25] 0.219 | [26] 0.137 | [2] 0.118 | [27] 0.151 | [28] 0.147 | [29] 0.154 | [31] 0.15 | [32] 0.162 | [34] 0.363 | [35] 0.144 | [36] 0.336 | [37] 0.257 | [38] 0.291 | [40] 0.273 | [41] 0.3 | [42] 0.198 | [43] 0.118 | [44] 0.203 | [46] 0.289 | [49] 0.17 | [51] 0.208 | [54] 0.145 | [56] 0.193 | [57] 0.196 | [58] 0.303 | [59] 0.203 | [61] 0.231 | [62] 0.234 | [63] 0.211 | [65] 0.255 | [69] 0.776

Cc1ccc(NC(=O)c2ccccc2N=Cc2cc(Cl)cc(Cl)c2O)c(N=Cc2cc(Cl)cc(Cl)c2O)c1
inactive: [3] 0.926 | [4] 0.926 | [5] 0.921 | [6] 0.927 | [7] 0.934 | [8] 0.927 | [9] 0.927 | [1] 0.962 | [10] 0.925 | [11] 0.937 | [13] 0.93 | [14] 0.911 | [15] 0.925 | [19] 0.93 | [20] 0.909 | [21] 0.913 | [23] 0.933 | [30] 0.914 | locus YJL128C, strain PBS2, stronger effect = lower value 0.885 | [33] 0.934 | [39] 0.924 | [45] 0.925 | [47] 0.935 | [48] 0.931 | [50] 0.906 | [52] 0.922 | [53] 0.929 | [55] 0.928 | [60] 0.913 | [64] 0.929 | [66] 0.928 | [67] 0.936 | [68] 0.916 | [69] 0.91 | [70] 0.922
active: [12] 0.459 | [16] 0.284 | [17] 0.252 | [18] 0.365 | [22] 0.598 | [24] 0.377 | [25] 0.363 | [26] 0.123 | [2] 0.213 | [27] 0.201 | [28] 0.293 | [29] 0.166 | [31] 0.218 | [32] 0.272 | [34] 0.51 | [35] 0.237 | [36] 0.422 | [37] 0.359 | [38] 0.387 | [40] 0.37 | [41] 0.247 | [42] 0.28 | [43] 0.131 | [44] 0.32 | [46] 0.348 | [49] 0.198 | [51] 0.254 | [54] 0.188 | [56] 0.25 | [57] 0.197 | [58] 0.39 | [59] 0.255 | [61] 0.291 | [62] 0.324 | [63] 0.313 | [65] 0.294

From PubChem BioAssay AID1159580 (chemical genetic matrix, 2015)
